From PubChem BioAssay (NCI) come the findings set out here.

About 83,000 compounds went through this panel and 20% of them were active in at least one assay; those are over-represented in the sample as a whole.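 Activity criterion: percent growth below 10, measured after cells in 96-well plates were exposed to a single compound concentration for 48 hours.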 Unmarked numbers belong to inactive results. Activity calls are given as the source filed them.

Test in all cases: NCI-60 one-dose screen, 48 h (100 = growth as untreated, 0 = no growth, -100 = all killed)
One experiment has as its system 786-0 renal. The settings on record: 10 µM.
The subject of the next experiment is K-562 leukemia. The settings on record: 10 µM.
The next experiment has as its system MALME-3M melanoma. The settings on record: 10 µM.
The next experiment deals with RXF 393 renal. The settings on record: 10 µM.
The test system of the next experiment is EKVX NSCLC. Particulars: 10 µM.
The subject of another experiment is SN12C renal. Particulars: 10 µM.
In a further experiment the test system is UO-31 renal. Particulars: 10 µM.
The next experiment deals with TK-10 renal. Particulars: 10 µM.
A further experiment concerns ACHN renal. Particulars: 10 µM.
A further experiment deals with CAKI-1 renal. The settings on record: 10 µM.
The test system of another experiment is CCRF-CEM leukemia. Particulars: 10 µM.
Another experiment relates to OVCAR-8 ovarian. The settings on record: 10 µM.
A further experiment deals with OVCAR-5 ovarian. The settings on record: 10 µM.
The test system of a further experiment is OVCAR-4 ovarian. The settings on record: 10 µM.
The next experiment concerns SK-OV-3 ovarian. Particulars: 10 µM.
Another experiment concerns OVCAR-3 ovarian. The settings on record: 10 µM.
The next experiment has as its system NCI/ADR-RES ovarian. The settings on record: 10 µM.
Another experiment deals with BT-549 breast. The settings on record: 10 µM.
A further experiment relates to MCF7 breast. The settings on record: 10 µM.
The subject of a further experiment is MDA-MB-468 breast. The settings on record: 10 µM unless noted.

For the compound `O=C(/C=C/c1ccco1)c1nc2ccccc2n1Cc1ccc(F)cc1`, the growth is 67.6% in the experiment on 786-0 renal; 20.7% with K-562 leukemia; 59.9% with MALME-3M melanoma; 33.3% in the experiment on RXF 393 renal; 58.9% in the experiment on EKVX NSCLC; 79.2% in the experiment on SN12C renal. The growth with UO-31 renal was 46.8%; in the experiment with TK-10 renal, 92.1%; in the experiment with ACHN renal, 79.1%; with CAKI-1 renal, 57.6%; with CCRF-CEM leukemia it was 21.4%; in the experiment on OVCAR-8 ovarian, 70.1%. Further, the growth was 89.4% with OVCAR-5 ovarian; 48% in the experiment with OVCAR-4 ovarian; 85.5% in the experiment on SK-OV-3 ovarian; 46.3% in the experiment with OVCAR-3 ovarian; 72.5% with NCI/ADR-RES ovarian; 59.7% in the experiment on BT-549 breast. Further, the growth with MCF7 breast was 8.93% (active); in the experiment on MDA-MB-468 breast it was 24%.
For `CC[C@]12C=CCN3CC[C@@]4(c5ccc(OC)cc5N(C)[C@H]4[C@@](O)(C(=O)OC)[C@@H]1OC(=O)CCCC[P+](c1ccc(C)cc1)(c1ccc(C)cc1)c1ccc(C)cc1)[C@@H]32`, the growth in the experiment on 786-0 renal was -91% (active); in the experiment with K-562 leukemia, 0.797% (active); in the experiment with MALME-3M melanoma, -96% (active); in the experiment on RXF 393 renal, -87.6% (active); in the experiment on EKVX NSCLC it was -93.8% (active); with SN12C renal, -88.5% (active). Moreover, the growth is -96% (active) with UO-31 renal; -91.3% (active) in the experiment with TK-10 renal; -99.3% (active) with ACHN renal; -95.2% (active) in the experiment with CAKI-1 renal; -72.4% (active) in the experiment with CCRF-CEM leukemia; -86.6% (active) with OVCAR-8 ovarian. Besides, the growth is -96% (active) in the experiment with OVCAR-5 ovarian; -68.9% (active) with OVCAR-4 ovarian; -82.3% (active) in the experiment with SK-OV-3 ovarian; -77.1% (active) in the experiment on OVCAR-3 ovarian; 71.8% in the experiment on NCI/ADR-RES ovarian; -97% (active) in the experiment on BT-549 breast. The growth in the experiment with MCF7 breast is -81.2% (active); in the experiment with MDA-MB-468 breast, -92.5% (active).
Consider `COC(=O)C[C@](O)(CCC(C)C)C(=O)O[C@H]1C(OC)=C[C@@]23CCCN2CCc2cc4c(cc2[C@@H]13)OCO4`, for which the growth in the experiment on 786-0 renal is -16.1% (active); in the experiment on K-562 leukemia it was 4.01% (active); in the experiment on MALME-3M melanoma it was -45.1% (active); in the experiment on RXF 393 renal it was -30.5% (active); with EKVX NSCLC, -16.2% (active); in the experiment on SN12C renal, -14.9% (active). Besides, the growth is -25.3% (active) in the experiment on UO-31 renal; -16.4% (active) with TK-10 renal; -23.3% (active) with ACHN renal; -28.4% (active) with CAKI-1 renal; -5.42% (active) in the experiment with CCRF-CEM leukemia; -38.8% (active) in the experiment on OVCAR-8 ovarian. Also, the growth is -20.4% (active) in the experiment with OVCAR-5 ovarian; -22.7% (active) in the experiment on OVCAR-4 ovarian; -8.41% (active) with SK-OV-3 ovarian; -36.9% (active) with OVCAR-3 ovarian; -2.69% (active) with NCI/ADR-RES ovarian; -33.7% (active) in the experiment on BT-549 breast. Also, the growth with MCF7 breast is -17% (active); in the experiment on MDA-MB-468 breast it was -39.7% (active).
`CC1=C(C=O)C2=C(C)C3(CC3)[C@@](C)(O)C(=O)C2=C1`: the growth is -38.7% (active) in the experiment on 786-0 renal; 1.71% (active) in the experiment with MALME-3M melanoma; -68.8% (active) in the experiment on RXF 393 renal; 68% in the experiment with EKVX NSCLC; 44.2% with SN12C renal; 11.2% in the experiment on UO-31 renal. The growth in the experiment with TK-10 renal is 53.6%; in the experiment on ACHN renal, -61.1% (active); in the experiment on CAKI-1 renal it was 31.7%; in the experiment with CCRF-CEM leukemia it was 18%; in the experiment on OVCAR-8 ovarian, -25.3% (active); in the experiment on OVCAR-5 ovarian, 36.7%. Further, the growth in the experiment with OVCAR-4 ovarian is 44.5%; in the experiment with SK-OV-3 ovarian it was -3.31% (active); in the experiment on OVCAR-3 ovarian, -9.94% (active); in the experiment with NCI/ADR-RES ovarian, 16%; in the experiment on BT-549 breast, -14.5% (active); in the experiment with MCF7 breast, 14%. In addition, the growth in the experiment with MDA-MB-468 breast was -33.8% (active).
In the case of `O=C(/C=C/c1cccc(Br)c1)c1nc2ccccc2n1Cc1ccc(Br)cc1`, the growth in the experiment on 786-0 renal is -79% (active); in the experiment with K-562 leukemia, -2.19% (active); in the experiment with MALME-3M melanoma, -36.5% (active); in the experiment on RXF 393 renal, -81.2% (active); with EKVX NSCLC, -54.8% (active); in the experiment with SN12C renal, -10.1% (active). The growth was -57.3% (active) with UO-31 renal; 10.4% in the experiment on TK-10 renal; -30.5% (active) in the experiment with ACHN renal; 16.6% in the experiment with CAKI-1 renal; -15.6% (active) with CCRF-CEM leukemia; -8.23% (active) with OVCAR-8 ovarian. In addition, the growth was -50.4% (active) in the experiment on OVCAR-5 ovarian; 35.3% with OVCAR-4 ovarian; 65.4% in the experiment on SK-OV-3 ovarian; -51.5% (active) in the experiment on OVCAR-3 ovarian; -48.8% (active) with NCI/ADR-RES ovarian; -44.7% (active) in the experiment with BT-549 breast. Besides, the growth in the experiment with MCF7 breast is -32.8% (active); in the experiment on MDA-MB-468 breast, -58.5% (active).
With `C[C@H]1[C@H](OC(=O)CCC(=O)N(CCCc2cn(-c3ccc([N+](=O)[O-])cc3)nn2)CCNc2ccnc3cc(Cl)ccc23)O[C@@H]2OC3(C)CC[C@H]4[C@H](C)CC[C@@H]1[C@@]24OO3`, the growth in the experiment with 786-0 renal is 47.1%; in the experiment with K-562 leukemia it was 8.36% (active); in the experiment on MALME-3M melanoma, 47.5%; with RXF 393 renal, 26.1%; with EKVX NSCLC it was 46.8%; with SN12C renal, 54.9%. Moreover, the growth in the experiment with UO-31 renal is 18.3%; in the experiment on TK-10 renal it was 51.2%; in the experiment with ACHN renal, 37.5%; in the experiment with CAKI-1 renal, 37.4%; in the experiment with CCRF-CEM leukemia, 26.3%; in the experiment with OVCAR-8 ovarian, 23.7%. Besides, the growth with OVCAR-5 ovarian is 54.3%; in the experiment with OVCAR-4 ovarian, 41.8%; in the experiment with SK-OV-3 ovarian it was 98.2%; with OVCAR-3 ovarian, 40.8%; in the experiment on NCI/ADR-RES ovarian, 30.6%; in the experiment with BT-549 breast, 43%. In addition, the figures for the growth in the experiment with MCF7 breast and in the experiment with MDA-MB-468 breast were 10.4% and 31.2%, respectively.
In the case of `CN(C)CCc1cn(C2CCC2)c2cccc(O)c12`, the growth with 786-0 renal is 50%; in the experiment on K-562 leukemia, 1.37% (active); in the experiment with MALME-3M melanoma, 46.5%; with RXF 393 renal it was 53.2%; in the experiment on EKVX NSCLC it was 94.9%; in the experiment on SN12C renal, 68%. In addition, the growth with UO-31 renal is 47.8%; in the experiment with TK-10 renal it was 103%; with ACHN renal, 84.6%; in the experiment on CAKI-1 renal it was 42.3%; with CCRF-CEM leukemia it was 56.6%; with OVCAR-8 ovarian it was 96.6%. Also, the growth was 79.8% in the experiment on OVCAR-5 ovarian; 86.6% in the experiment with OVCAR-4 ovarian; 92.9% in the experiment with SK-OV-3 ovarian; 93.6% in the experiment on OVCAR-3 ovarian; 74.3% with NCI/ADR-RES ovarian; 68.1% in the experiment on BT-549 breast. The growth with MCF7 breast was 22.4%; in the experiment on MDA-MB-468 breast it was 44.6%.
